Laboratory results published in PubChem BioAssay (NCI).
About 83,000 compounds went through this panel and 20% of them were active in at least one assay; those are over-represented in the sample as a whole.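 Negative percent growth values reflect cell death: -40 means 40% of the cells present at the start died, and -100 means all died.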 Active and inactive are the calls of the source. The calls were made as follows: active = growth percent below 10; inactive = the rest.

Assays:
Test in all cases: NCI-60 one-dose screen, 48 h (100 = growth as untreated, 0 = no growth, -100 = all killed)
NCI-H226 lung = conditions: 10 µM unless noted
HOP-92 NSCLC = conditions: 10 µM unless noted
A549/ATCC NSCLC = conditions: 10 µM unless noted
COLO 205 colon = conditions: 10 µM
MALME-3M melanoma = conditions: 10 µM unless noted
SNB-75 CNS = conditions: 10 µM unless noted
EKVX NSCLC = conditions: 10 µM unless noted
ACHN renal = conditions: 10 µM unless noted
SR leukemia = conditions: 10 µM
OVCAR-5 ovarian = conditions: 10 µM unless noted
SK-OV-3 ovarian = conditions: 10 µM unless noted
IGROV1 ovarian = conditions: 10 µM
NCI/ADR-RES ovarian = conditions: 10 µM unless noted
SK-MEL-2 melanoma = conditions: 10 µM unless noted
TK-10 renal = conditions: 10 µM unless noted
OVCAR-4 ovarian = conditions: 10 µM unless noted
NCI-H522 lung = conditions: 10 µM unless noted
NCI-H322M lung = conditions: 10 µM unless noted
HOP-62 NSCLC = conditions: 10 µM unless noted

Measured: growth

OC1(c2ccccc2F)c2ccccc2C2=NCCN21 (stereo unspecified)
inactive: NCI-H226 lung 84.8% | HOP-92 NSCLC 78.9% | A549/ATCC NSCLC 114% | COLO 205 colon 101% | MALME-3M melanoma 97.2% | SNB-75 CNS 104% | EKVX NSCLC 97.8% | ACHN renal 114% | SR leukemia 90.9% | OVCAR-5 ovarian 98.6% | SK-OV-3 ovarian 105% | IGROV1 ovarian 79.4% | NCI/ADR-RES ovarian 86.6%

Oc1ccc(O)c2c1C1(Cl)C(Cl)=C(Cl)C2(Cl)C1(Cl)Cl
inactive: NCI-H226 lung 59% | A549/ATCC NSCLC 46.1% | COLO 205 colon 72% | MALME-3M melanoma 20% | SNB-75 CNS 31.6% | SK-MEL-2 melanoma 31.3% | EKVX NSCLC 34.3% | TK-10 renal 75.4% | SR leukemia 34.9% | OVCAR-5 ovarian 70.1% | OVCAR-4 ovarian 54.1% | SK-OV-3 ovarian 66.9% | IGROV1 ovarian 38.3% | NCI/ADR-RES ovarian 40.5%

COc1ccc(NP2(=O)OCC(C)(N)CO2)cc1 (stereo unspecified)
inactive: NCI-H226 lung 105% | HOP-92 NSCLC 94.8% | NCI-H522 lung 92.5% | A549/ATCC NSCLC 93.6% | COLO 205 colon 109% | MALME-3M melanoma 97.3% | SNB-75 CNS 95.7% | SK-MEL-2 melanoma 108% | EKVX NSCLC 120% | TK-10 renal 93.2% | SR leukemia 88.7% | OVCAR-5 ovarian 102% | OVCAR-4 ovarian 110% | SK-OV-3 ovarian 103% | IGROV1 ovarian 102% | NCI/ADR-RES ovarian 98.2%

C/C1=C/C(=O)O[C@@H]2C[C@@H](CC[C@H](C)/C=C\C=C\CC1)O[C@@](OCCc1ccccc1)([C@@H]1CSC(=O)N1)C2
inactive: NCI-H322M lung 27.8% | A549/ATCC NSCLC 15.4% | SK-MEL-2 melanoma 67.7% | SR leukemia 41.3% | OVCAR-5 ovarian 11.2% | NCI/ADR-RES ovarian 48.4%
active: HOP-62 NSCLC -15.8% | HOP-92 NSCLC -58.9% | NCI-H522 lung 7.26% | COLO 205 colon 5.64% | MALME-3M melanoma -10.3% | SNB-75 CNS -62.8% | EKVX NSCLC 1.32% | TK-10 renal -68.1% | ACHN renal 7.46% | OVCAR-4 ovarian -4.5% | SK-OV-3 ovarian -32.3% | IGROV1 ovarian -55.8%

CCOc1c(Cl)cc(CNC(C)C(O)c2ccccc2)cc1OC (stereo unspecified)
inactive: NCI-H322M lung 92% | HOP-62 NSCLC 73.3% | NCI-H522 lung 69.1% | COLO 205 colon 95% | MALME-3M melanoma 46.9% | ACHN renal 76.8% | SR leukemia 10.8% | OVCAR-5 ovarian 103% | SK-OV-3 ovarian 86.3% | IGROV1 ovarian 66% | NCI/ADR-RES ovarian 50.9%
active: SNB-75 CNS -15.5%

NC(=O)C(Br)CBr (stereo unspecified)
inactive: SNB-75 CNS 103% | OVCAR-5 ovarian 10.9% | SK-OV-3 ovarian 80% | NCI/ADR-RES ovarian 15.3%
active: NCI-H226 lung -18.8% | HOP-92 NSCLC -83.7% | NCI-H522 lung -81.7% | A549/ATCC NSCLC 4.34% | COLO 205 colon -83.4% | SK-MEL-2 melanoma -85.3% | EKVX NSCLC -73.1% | ACHN renal -76.2% | OVCAR-4 ovarian -100%

CCC(C)(C)O
inactive: NCI-H226 lung 102% | A549/ATCC NSCLC 108% | COLO 205 colon 110% | MALME-3M melanoma 110% | SNB-75 CNS 92.1% | EKVX NSCLC 98% | TK-10 renal 107% | ACHN renal 103% | SR leukemia 101% | OVCAR-5 ovarian 90.1% | OVCAR-4 ovarian 111% | SK-OV-3 ovarian 118% | IGROV1 ovarian 117% | NCI/ADR-RES ovarian 110%

CC[C@@]1(C2O[C@@H](C3O[C@@](O)(CC)[C@H](C)C[C@@H]3C)C[C@@H]2C)CC[C@H]([C@]2(C)CCC3(C[C@H](O)[C@@H](C)[C@@H]([C@H](C)[C@@H](OC)[C@H](C)C(=O)O)O3)O2)O1 (stereo partly specified)
inactive: NCI-H322M lung 38.8% | A549/ATCC NSCLC 17.6% | EKVX NSCLC 26.1% | TK-10 renal 49.1% | ACHN renal 32% | OVCAR-5 ovarian 43.9% | SK-OV-3 ovarian 23% | NCI/ADR-RES ovarian 31.1%

O=C(N/N=C/c1ccc([N+](=O)[O-])o1)c1cc([N+](=O)[O-])cc([N+](=O)[O-])c1O
inactive: NCI-H226 lung 97.9% | HOP-92 NSCLC 117% | A549/ATCC NSCLC 102% | MALME-3M melanoma 122% | SNB-75 CNS 83% | EKVX NSCLC 108% | TK-10 renal 121% | ACHN renal 90.6% | SR leukemia 70.7% | OVCAR-5 ovarian 114% | OVCAR-4 ovarian 106% | SK-OV-3 ovarian 101% | IGROV1 ovarian 97% | NCI/ADR-RES ovarian 89.1%

COc1cc(C2CC(=O)Nc3nc(N)[se]c32)c(OC)c2c1OCO2 (stereo unspecified)
inactive: NCI-H322M lung 22.6% | HOP-62 NSCLC 32.7% | NCI-H522 lung 99.1% | A549/ATCC NSCLC 58.9% | COLO 205 colon 112% | MALME-3M melanoma 102% | SNB-75 CNS 101% | EKVX NSCLC 94.4% | TK-10 renal 109% | ACHN renal 99.1% | SR leukemia 107% | OVCAR-5 ovarian 108% | SK-OV-3 ovarian 78.3% | IGROV1 ovarian 83.6% | NCI/ADR-RES ovarian 109%

O=C(O)C1(Br)CC12c1ccccc1-c1ccccc12 (stereo unspecified)
inactive: NCI-H226 lung 98.9% | HOP-92 NSCLC 100% | NCI-H522 lung 95.9% | A549/ATCC NSCLC 98.4% | COLO 205 colon 115% | MALME-3M melanoma 100% | SK-MEL-2 melanoma 110% | EKVX NSCLC 116% | TK-10 renal 88% | ACHN renal 99% | SR leukemia 88.9% | OVCAR-4 ovarian 107% | SK-OV-3 ovarian 101% | IGROV1 ovarian 99.7%
